# This is a sample that favours compounds with a hit; in the whole collection about 2.3% have one here.
# M1 ag parental – counter-screen for M1 agonists: effect in parental CHO-K1 cells; Fluo-8 calcium fluorescence; scaled to maximal ATP response, vehicle zero; activation, % at 3 µM; 360,000 tested, 0.48% active; AID 602248; in the data active means activation above about 15%;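 further: untransfected CHO-K1 host cells lacking M1 receptor as counterscreen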
# CHRM1 PAM – human CHRM1 positive allosteric modulation; 360,000 tested, 0.088% active; P11229; CHO-K1 hM1, Fluo-8 calcium fluorescence, ACh EC20; 0% = ACh EC20, 100% = maximal ACh; activation, % at 3 µM; AID 588819; in the data active means activation above about 19%, passing the limit was not always enough
# Target sequence (P11229 whole entry, looked up): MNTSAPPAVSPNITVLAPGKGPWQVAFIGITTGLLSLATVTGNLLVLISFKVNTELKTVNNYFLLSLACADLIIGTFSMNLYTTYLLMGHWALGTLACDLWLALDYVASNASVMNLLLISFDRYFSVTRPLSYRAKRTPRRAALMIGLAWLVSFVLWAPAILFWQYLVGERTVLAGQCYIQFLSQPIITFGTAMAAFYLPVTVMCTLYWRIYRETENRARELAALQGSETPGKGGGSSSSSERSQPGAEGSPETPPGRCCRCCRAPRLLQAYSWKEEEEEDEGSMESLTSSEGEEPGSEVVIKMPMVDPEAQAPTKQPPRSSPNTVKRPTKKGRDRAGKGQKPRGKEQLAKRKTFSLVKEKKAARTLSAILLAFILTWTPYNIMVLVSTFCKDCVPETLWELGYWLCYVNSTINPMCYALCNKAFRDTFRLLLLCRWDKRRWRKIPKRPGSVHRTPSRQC
# CHO-K1 Ca antag – nonselective inhibitor or artifact in parental CHO-K1 cells. ATP-induced calcium, Fluo-8 fluorescence. inhibition, % at 3 µM. 360,000 tested, 0.6% active. AID 602250;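 active means inhibition above a per-plate cutoff, the plate's mean sample inhibition plus 3 SD, cut at about 24% in these data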;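 further: 0% = DMSO plus EC80 ATP and 100% = DMSO alone without ATP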
# CHRM1 agonist – human M1 muscarinic receptor agonism; AID 588814; 360,000 tested, 0.33% active; P11229; CHO-K1 hM1, Fluo-8 calcium fluorescence, agonist mode; 0% DMSO, 100% acetylcholine EC100; activation, % at 3 µM;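 active means activation above the run's mean compound activation plus 3 SD, cut at about 16% in these data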;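 further: peak over basal fluorescence ratio within a 140 s kinetic read after compound addition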
# CHO-K1 Ca PAM – nonselective activator or artifact in parental CHO-K1 calcium assay; ATP EC20, Fluo-8 calcium fluorescence; 0% at ATP EC20, 100% at ATP max; activation, % at 3 µM; 360,000 tested, 0.02% active; AID 602247;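 active means activation above the run cutoff, the mean activation of all test compounds plus 3 SD, cut at about 40% in these data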;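 further: peak over basal fluorescence ratio in a 140 s read after ATP addition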
# CHRM1 antagonist – antagonists of human M1 muscarinic receptor; P11229; CHO-K1 hM1, Fluo-8 calcium fluorescence, ACh EC80 antagonist; inhibition, % at 3 µM; 360,000 tested, 1.3% active; AID 588852;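 active means percent inhibition above its own plate's cutoff, namely the mean of that plate's compound wells plus 3 SD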;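 further: peak over basal fluorescence ratio during 140 s after agonist addition; 0% = ACh EC80 plus DMSO and 100% = DMSO alone without agonist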
# Starred values were filed as active, the others as inactive.
SMILES,M1 ag parental,CHRM1 PAM,CHO-K1 Ca antag,CHRM1 agonist,CHO-K1 Ca PAM,CHRM1 antagonist
C/C(=C/c1ccccc1)C(=O)N1CCN(c2ccc(F)cc2)CC1,16*,8,4,4,16,-11
Cc1nc(-c2ccc(NC(=O)c3ccc(Br)o3)cc2)cs1,8,-5,6,0,4,16
N#Cc1ccc(C(=O)Nc2cccc(S(=O)(=O)NC3=NCCC3)c2)cc1,1,3,-13,-1,13,0
Cc1nn(C)c(C(=O)Nc2cccc(Nc3ccccc3)c2)c1[N+](=O)[O-],1,-6,19,-1,-12,26*
CCCNC(=O)c1nnsc1S(=O)(=O)c1ccc(Cl)cc1,0,-20,0,-6,7,96*
O=C(NC(=S)NNC(=O)c1ccccc1O)c1ccccc1,10,-7,-15,24*,20,1
O=C(c1cc2nc(-c3ccccc3)cc(-c3ccccc3)n2n1)N1CCCC1,16*,-4,2,-7,18,11
COc1ccc(N(CC(=O)N2c3ccccc3CC2C)S(=O)(=O)c2c(C)nn(C)c2C)cc1 (stereo unspecified),6,-10,18,-7,-5,28*
COc1ccc(-c2cc(C(=O)N(C)CC(=O)Nc3cccc(F)c3)c3ccccc3n2)cc1,5,-8,14,-4,-18,19
C[N+]1(C)CCC(=C(c2ccccc2)c2ccccc2)CC1,1,-25,-6,-7,15,98*
COc1ccc(C)cc1NC(=O)CSc1nnc2ccc(-c3ccncc3)nn12,1,-16,-7,-7,8,28*
COc1ccc(-n2c(=O)c3ccccc3n(Cc3cccc(C)c3)c2=O)cc1OC,0,16,-2,-2,-4,-22
CC[C@@H](C)[C@@H]1CN([C@@H](C)CN2CCC[C@H]2CN2C(N)=NC[C@@H]2Cc2ccccc2)C(=N)N1CCCC1CCCC1,0,-31,-7,-10,-14,76*
Cn1cnc2c1c(=O)n(Cc1ccccc1)c(=O)n2C,1,11,-4,-2,12,-8
O=C(Nc1ccccc1C(=O)Nc1nnc(C(F)(F)F)s1)c1ccccc1Cl,28*,-12,27*,10,-25,34*
Cc1nn(C)c(C(=O)N/N=C/c2ccccc2)c1[N+](=O)[O-],0,-23,23,-6,-6,21*
COc1ccccc1-c1sc2cc3c(cc2c1-c1ccc(OCCN2CCOCC2)cc1)OCO3,1,-11,-17,0,16,25*
CSc1n[nH]c(=O)n1C1CCCCC1,18*,-1,1,-6,1,4
C[C@H](CO)N1C[C@H](C)[C@@H](CN(C)Cc2ccccc2)Oc2c(NC(=O)c3ccncc3)cccc2C1=O,1,2,-10,-6,-6,-4
CCn1cc(C(=O)N2CCCC(CO)(Cc3ccccc3C)C2)cn1 (stereo unspecified),0,-10,1,-2,-11,30
OC(CN1CCCCC1)CN(c1ccccc1)c1ccccc1 (stereo unspecified),0,-25,11,-10,-5,51*
CN(C)C(CNC(=O)c1ccc2c(=O)n(-c3ccccc3F)c(=S)[nH]c2c1)Cc1ccccc1 (stereo unspecified),0,-3,-13,-8,3,0
COC(=O)C1=C(C)NC(C)=C(C(=O)OC)C1c1ccc(NC(C)=O)cc1,0,-5,-15,32*,12,-12
O=C1C(=C2CCc3ccccc32)Cc2ccccc21,0,6,-7,-6,-5,-17
O=C1CCCC2=C1C1c3ccccc3C(=O)N1c1ccc(C(=O)c3ccccc3)cc1N2 (stereo unspecified),3,-1,24*,-3,-1,8
SMILES,M1 ag parental,CHRM1 PAM,CHO-K1 Ca antag,CHRM1 agonist,CHO-K1 Ca PAM,CHRM1 antagonist
COc1ccc(-n2c(SCC(N)=O)nc3nc4c(cc3c2=O)COC(C)(C)C4)cc1,1,4,1,-4,4,4
Cc1ccsc1CN(C)CC(=O)N(C)CC(=O)Nc1c(Cl)cccc1Cl,1,8,2,-2,10,-16
CCN(CC)C(=O)c1ccc2nc([C@H]3C[C@H](O)[C@@H](CO)O3)[nH]c2c1,0,11,-5,-2,19,-18
O=C1c2cccc(NCCNCCO)c2C(=O)c2cccc(NCCNCCO)c21,0,10,-1,-1,-18,-2
c1ccc(CCC2CCCCN2Cc2nc(-c3ccc4c(c3)OCO4)no2)nc1 (stereo unspecified),8,-14,2,-3,-14,35*
COc1ccc2nc(NC(=O)CN3CCOCC3)sc2c1,0,-12,26*,-2,-7,10
CC(=O)NS(=O)(=O)c1ccc(NC(=S)NC(=O)Cc2ccccc2)cc1,0,-2,2,-4,-11,17
CN(C(=O)COC(=O)C1CCN(S(=O)(=O)c2ccc3c(c2)OCCO3)CC1)C1CCS(=O)(=O)C1 (stereo unspecified),0,0,-8,-8,-3,-2
CN(N=Cc1ccccc1)C(=S)Nc1ccccc1,0,1,-3,-6,15,2
NC(=O)c1ccc(Oc2ncc(C(F)(F)F)cc2Cl)cc1,16*,10,-1,-4,25,-7
Cc1ccc(C)n1-c1ccc(-c2ccnc(N)n2)cc1,1,3,-15,-7,17,-11
O=C(CN1C(=O)COc2ccccc21)c1ccc(Cl)cc1,0,-9,30*,-3,-8,28
COc1ccccc1C(CNc1ncnc2sc(C)c(C)c12)N(C)C (stereo unspecified),3,-34,-10,-11,3,92*
O=S(=O)(NCC1CCCO1)c1ccc(Cl)nc1 (stereo unspecified),1,6,-15,-4,12,-12
COc1cccc(-c2c(C(=O)N/N=C(\C)c3ccc(Cl)s3)nnn2-c2nonc2N)c1,2,13,-3,22*,7,-4
CC1CCN(CCOc2ccc(C(=O)c3ccccc3)cc2)CC1,1,-29,-7,-9,15,64*
CN(C)CCC(=O)N1c2ccccc2Sc2ccc(C(F)(F)F)cc21,2,-29,-3,-9,18,99*
CSc1ncnc2c1ncn2CCCN1CCN(c2ncccn2)CC1,1,-16,-1,-9,-10,31*
CC(C)CC(O)(c1ccccc1)C(CN1CCOCC1)c1ccccc1 (stereo unspecified),0,1,-16,-3,10,-3
CCOc1ccc(C(C(=O)NCC2CCCO2)N(Cc2cccc(OC)c2)C(=O)c2snc(C(N)=O)c2N)cc1 (stereo unspecified),1,2,3,-2,-13,2
COc1ccc(-n2nc(C(=O)NCC(=O)N3CCOCC3)c3ccccc3c2=O)cc1OC,3,3,-15,-3,15,-6
CN(C)/C=C1\C=C2C(=O)c3ccccc3N2C1=O,165*,-17,41*,141*,-19,34
Cc1ccc(C(c2sc3nc(C)nn3c2O)N2CCN(CCO)CC2)cc1 (stereo unspecified),1,6,-2,-4,12,-8

# Bioassay records (PubChem)
